From ChEMBL document CHEMBL1157539, “Thousands of chemical starting points for antimalarial lead identification” (Nature, 2010)

These compounds were tested on Plasmodium falciparum (assay: GSK_TCMDC: Inhibition of Plasmodium falciparum Dd2 in whole red blood cells, using parasite LDH activity as an index of growth. Test compounds present at 2uM).
Type: functional
For CCc1ccc(C2CCN(CCCCNC(=O)c3ccc(NC(=O)c4ccc(Cl)cc4)cc3)CC2)c(OCCO)c1, the Inhibition was 100%.
CCO[C@H]1CN[C@H](C#Cc2cc3c(Nc4ccc(OCc5cccc(F)c5)c(Cl)c4)ncnc3s2)C1.O=C(O)C(F)(F)F showed an Inhibition of 37%.
Compound N#Cc1cnc2cc(-c3cnc(CNCCN4CCOCC4)s3)ccc2c1Nc1ccc(Oc2ccccc2)cc1 has an Inhibition of 83%.
For CC(C)c1cccc(C(C)C)c1NC(=O)NNC(=O)c1ccc(CCN2CCC(c3nc(COCC(F)(F)F)c(-c4ccc(F)cc4)o3)CC2)cc1, the Inhibition was 34%.
In the case of C[C@@H](CC1CCCCC1)NCc1cccc(NS(=O)(=O)c2ccc(O)c(-c3ccno3)c2)c1.Cl, the Inhibition is reported as 4%.
Compound COc1cc2c(cc1OC)CN(CCCCc1ccc(NC(=O)c3cc(Cl)cc(Cl)c3)cc1)CC2 has an Inhibition of 4%.
With CCCc1c(Cl)cc(CNCCCNc2nc3ccncc3[nH]2)cc1Cl the Inhibition was 0%.
With COc1cc(NCCCNCc2cn(S(=O)(=O)c3ccccc3)c3ccccc23)nc2ccccc12 the Inhibition was 77%.
CC(=O)N[C@H](C(=O)Nc1ccc(-c2ccc(-c3nc4cc(C(F)(F)F)ccc4[nH]3)cc2)cc1)C(C)C was tested, and the Inhibition was 76%.
CC(C)N(Cc1ccc(-c2ccc(C(F)(F)F)cc2)cc1)C(=O)Cn1c(SCc2cccc(F)c2F)cc(=O)c2cc(CN3CCCCC3)ccc21.Cl showed an Inhibition of 59%.
CN1CCC(N2CCN(Cc3cccc(-c4ccc(-c5nc6cc(C(F)(F)F)ccc6[nH]5)cc4)c3)CC2)CC1.O=C(O)C(F)(F)F gave an Inhibition of 91%.
With Cl.N=c1n(Cc2ccc(Cl)cc2)c2ccccc2n1CC(O)c1ccc(Cl)c(Cl)c1 (stereo not given) the Inhibition was 99%.
With CCc1cn2c3c(cc(C(=O)N[C@@H](Cc4cccc(F)c4)[C@H](O)CNC4CCOCC4)cc13)N(C)S(=O)(=O)CC2.O=CO the Inhibition was 97%.
In the case of COc1cc(Nc2nccc(Nc3ccc4c(C)n[nH]c4c3)n2)cc2ccccc12.Cl, the Inhibition is reported as 82%.
In the case of O=C(Nc1cc(C(F)(F)F)ccc1-n1cncn1)C1(c2ccccc2)CC1, the Inhibition is reported as 100%.
Cc1cccc2nc(-c3ccc(-c4ccc(NC(=O)Nc5ccc(F)c(F)c5F)cc4)cc3)[nH]c12 was tested, and the Inhibition was 97%.
With COc1ccc2c(NN=Cc3cccc(Cl)c3)ccnc2c1 the Inhibition was 94%.
CCn1c(Sc2ccc(C#N)c([N+](=O)[O-])c2)nnc1-c1ccc(OC)cc1 showed an Inhibition of 94%.
O=C1CC(C(=O)O)CC(=O)N1 gave an Inhibition of 88%.
In the case of CCC(C)NC(=O)Nc1ccc(-c2cccc(-c3nc4cccc(C)c4[nH]3)c2)cc1 (stereo not given), the Inhibition is reported as 83%.
Clc1cc(Cl)c2cc(CNCCCNc3ccc4ccccc4n3)[nH]c2c1.O=C(O)C(F)(F)F showed an Inhibition of 54%.
Work on COc1ccc2nccc([C@@H](O)CN3CCC(NCc4ccc5c(n4)NCCC5)CC3)c2c1 yielded an Inhibition of 39%.
Work on Cl.Oc1ccc(Cc2cc(Oc3c(I)cc(CCc4ncc[nH]4)cc3I)ccc2O)cc1 yielded an Inhibition of 32%.
O=C(NCc1cccc(F)c1)Nc1cccc(-c2ccc(-c3nc4cc(C(F)(F)F)ccc4[nH]3)cc2)c1 gave an Inhibition of 20%.
Work on CCCCN(CCCC)CCCN(CCCN(CCCC)CCCC)c1cc(C)nc(Nc2ccc(Br)cc2)n1.O=C(O)C(=O)O yielded an Inhibition of 98%.
CC(C)c1cc2c(ccc3nc(N)nc(N)c32)o1 showed an Inhibition of 37%.
COc1ccc(CNCc2cccc(-c3csc(-c4nc5ccccc5[nH]4)c3)c2)cc1.O=C(O)C(F)(F)F showed an Inhibition of 22%.
With CC1(CCc2ccccc2)N=C(N)N=C(N)C1c1ccc(Cl)c(Cl)c1.Cl (stereo not given) the Inhibition was 39%.
Cn1cc(C(=O)Nc2cccc(-c3cccc(-c4nc5cc(F)ccc5[nH]4)c3)c2)n(C)c1=O gave an Inhibition of 50%.
Compound CC(C)CCN1CCCN(Cc2cccc(NC(=O)c3ccc(-c4ccccc4)cc3)c2)CC1.O=C(O)C(F)(F)F has an Inhibition of 21%.
Work on N=C(N)Nc1ccc(C(=O)O)c(O)c1 yielded an Inhibition of 1%.
With CN1C(=CC(=O)NC(=O)c2ccccc2)C(C)(C)c2ccccc21 the Inhibition was 89%.
CS(=O)(=O)c1cccc(-c2cnc(N)c3cc(-c4ccc(F)cc4)ccc23)c1 was tested, and the Inhibition was 33%.
With CCn1nc(C(=O)NC2CCOc3ccccc32)c2ccccc2c1=O (stereo not given) the Inhibition was 59%.
COc1ccccc1Nc1nc(C)cc(NCc2ccc(-c3c(C)noc3C)cc2)n1 was tested, and the Inhibition was 13%.
For CCc1nc2c(cnn2CC)c(NC2CCOCC2)c1CNC(=O)c1ccoc1C, the Inhibition was 87%.
With COc1ccccc1-n1c(SCC(=O)c2ccc3c(c2)CC(=O)N3C)nnc1-c1cccs1 the Inhibition was 55%.
With Cc1cccc(C(O)CNc2ccnc(Nc3cccc(-c4csc(C)n4)c3)n2)c1 (stereo not given) the Inhibition was 88%.
Compound COc1ccc2ncc(Cl)c([C@@H](O)CN3CCC(NCc4cc5c(cn4)OCCO5)CC3)c2c1.Cl has an Inhibition of 100%.
CN(C)C(=O)c1cc(CNCc2ccccc2)ccc1-c1cccc(CNCc2ccc(-c3ccccc3)cc2)c1.O=C(O)C(F)(F)F showed an Inhibition of 12%.
